{
  "source": "the supplement of paper PMC10849652",
  "note": "The full data set covers some 7,900 targets. This sample favours those with a hit. About 0.6% of all pairs of compound and target were hits. Values without a mark were called inactive.",
  "data": [
    {"compound": "c1ccc([C@@H]2C[C@H]2NC2CCNCC2)cc1", "assay": "log2 fold change, soluble protein after heating vs DMSO (PISA); higher = thermal stabilisation; K562 cells, 10 uM, 30 min; active = over 0.2 and 3.5 SD of the protein, either way, in both replicates (recomputed)", "method_in_brief": "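Values are thermal stability changes relative to control samples and are taken from duplicates. They are stated as log2 fold changes. Before quantification by TMTpro 16plex LC-MS/MS with equalised channel sums, K562 cells at 2×10^6 cells/mL were treated with 10 μM compound for 30 min, heated in aliquots for 3 min across 48°C-58°C, pooled, extracted in PBS with 0.5% NP-40 at 4°C, and centrifuged at 21,000xg for 90 min to give the soluble supernatant.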", "values": [
      {"target": "YIPF4 (UniProt Q9BSR8)", "log2 fold change": 0.046},
      {"target": "ZC3H18 (UniProt Q86VM9)", "log2 fold change": 0.047},
      {"target": "YPEL5 (UniProt P62699)", "log2 fold change": -0.081},
      {"target": "ZC3HC1 (UniProt Q86WB0)", "log2 fold change": -0.018},
      {"target": "ZMYM3 (UniProt Q14202)", "log2 fold change": 0.103},
      {"target": "YWHAZ (UniProt P63104)", "sequence (P63104 whole entry, looked up)": "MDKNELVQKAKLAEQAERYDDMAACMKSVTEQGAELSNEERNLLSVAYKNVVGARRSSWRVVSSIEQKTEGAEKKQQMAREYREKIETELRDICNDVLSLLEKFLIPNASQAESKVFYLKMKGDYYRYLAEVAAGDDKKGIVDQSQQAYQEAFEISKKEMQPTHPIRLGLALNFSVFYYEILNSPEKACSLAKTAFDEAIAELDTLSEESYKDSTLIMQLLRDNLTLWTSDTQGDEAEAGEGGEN", "log2 fold change": -0.025},
      {"target": "ZDHHC20 (UniProt Q5W0Z9)", "sequence (Q5W0Z9 whole entry, looked up)": "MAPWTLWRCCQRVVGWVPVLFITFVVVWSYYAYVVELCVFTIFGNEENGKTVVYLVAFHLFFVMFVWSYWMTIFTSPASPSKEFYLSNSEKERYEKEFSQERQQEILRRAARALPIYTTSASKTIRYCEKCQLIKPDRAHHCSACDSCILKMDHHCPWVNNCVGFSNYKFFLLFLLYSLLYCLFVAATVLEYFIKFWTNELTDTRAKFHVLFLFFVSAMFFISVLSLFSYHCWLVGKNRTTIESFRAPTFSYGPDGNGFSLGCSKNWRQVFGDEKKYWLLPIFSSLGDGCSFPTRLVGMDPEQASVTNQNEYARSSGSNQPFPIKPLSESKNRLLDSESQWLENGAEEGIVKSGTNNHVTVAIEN", "log2 fold change": 0.067},
      {"target": "ZRANB2 (UniProt O95218)", "sequence (O95218 whole entry, looked up)": "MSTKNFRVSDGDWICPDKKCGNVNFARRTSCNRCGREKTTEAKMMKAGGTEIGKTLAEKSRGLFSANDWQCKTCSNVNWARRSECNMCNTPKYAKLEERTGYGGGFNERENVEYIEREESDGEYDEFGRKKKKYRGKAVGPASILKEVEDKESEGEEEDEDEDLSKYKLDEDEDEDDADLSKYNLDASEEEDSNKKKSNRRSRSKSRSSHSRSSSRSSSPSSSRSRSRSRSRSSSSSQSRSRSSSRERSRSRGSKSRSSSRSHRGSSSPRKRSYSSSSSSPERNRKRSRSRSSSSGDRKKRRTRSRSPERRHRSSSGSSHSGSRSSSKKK", "log2 fold change": 0.093},
      {"target": "ZNF512 (UniProt Q96ME7)", "log2 fold change": -0.363},
      {"target": "ZFAND6 (UniProt Q6FIF0)", "log2 fold change": 0.004},
      {"target": "YWHAZ (UniProt E7ESK7)", "log2 fold change": 0.052},
      {"target": "ZMYM1 (UniProt Q5SVZ6)", "log2 fold change": -0.011},
      {"target": "ZNF239 (UniProt Q16600)", "log2 fold change": 0.06},
      {"target": "YAE1 (UniProt Q9NRH1)", "log2 fold change": 0.095},
      {"target": "YWHAQ (UniProt P27348)", "sequence (P27348 whole entry, looked up)": "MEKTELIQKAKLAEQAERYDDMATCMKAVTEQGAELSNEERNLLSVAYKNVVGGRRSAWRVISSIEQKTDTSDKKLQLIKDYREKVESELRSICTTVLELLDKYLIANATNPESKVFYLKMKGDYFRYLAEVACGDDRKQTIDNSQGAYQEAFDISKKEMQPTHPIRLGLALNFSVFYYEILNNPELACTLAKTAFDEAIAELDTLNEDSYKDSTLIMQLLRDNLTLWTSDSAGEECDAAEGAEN", "log2 fold change": -0.083},
      {"target": "ZW10 (UniProt O43264)", "sequence (O43264 whole entry, looked up)": "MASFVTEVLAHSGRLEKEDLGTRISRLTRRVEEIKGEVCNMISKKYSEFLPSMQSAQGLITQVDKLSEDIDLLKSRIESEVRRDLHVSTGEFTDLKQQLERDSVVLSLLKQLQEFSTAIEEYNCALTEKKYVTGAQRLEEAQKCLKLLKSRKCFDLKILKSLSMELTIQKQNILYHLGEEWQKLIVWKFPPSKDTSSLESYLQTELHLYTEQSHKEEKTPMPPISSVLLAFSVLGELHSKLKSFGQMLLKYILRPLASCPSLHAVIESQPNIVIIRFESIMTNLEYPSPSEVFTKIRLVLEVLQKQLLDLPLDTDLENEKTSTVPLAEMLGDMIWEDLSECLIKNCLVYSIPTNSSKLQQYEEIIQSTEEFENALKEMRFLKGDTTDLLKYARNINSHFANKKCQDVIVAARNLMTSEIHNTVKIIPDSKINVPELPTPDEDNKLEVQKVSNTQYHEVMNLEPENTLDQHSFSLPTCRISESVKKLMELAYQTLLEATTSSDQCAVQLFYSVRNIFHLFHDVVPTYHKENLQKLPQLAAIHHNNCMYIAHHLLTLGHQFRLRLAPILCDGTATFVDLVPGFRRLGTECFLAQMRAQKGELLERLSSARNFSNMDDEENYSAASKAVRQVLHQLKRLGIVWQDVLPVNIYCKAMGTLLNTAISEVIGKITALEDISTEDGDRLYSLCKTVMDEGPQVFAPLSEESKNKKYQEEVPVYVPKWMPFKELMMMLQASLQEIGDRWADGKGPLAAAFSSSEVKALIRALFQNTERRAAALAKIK", "log2 fold change": 0},
      {"target": "YES1 (UniProt P07947)", "log2 fold change": -0.038},
      {"target": "YOD1 (UniProt Q5VVQ6)", "log2 fold change": 0.046},
      {"target": "ZNF579 (UniProt Q8NAF0)", "log2 fold change": -0.147},
      {"target": "ZNF609 (UniProt O15014)", "log2 fold change": 0.073},
      {"target": "YIPF6 (UniProt Q96EC8)", "log2 fold change": 0.015},
      {"target": "YWHAB (UniProt P31946)", "sequence (P31946 whole entry, looked up)": "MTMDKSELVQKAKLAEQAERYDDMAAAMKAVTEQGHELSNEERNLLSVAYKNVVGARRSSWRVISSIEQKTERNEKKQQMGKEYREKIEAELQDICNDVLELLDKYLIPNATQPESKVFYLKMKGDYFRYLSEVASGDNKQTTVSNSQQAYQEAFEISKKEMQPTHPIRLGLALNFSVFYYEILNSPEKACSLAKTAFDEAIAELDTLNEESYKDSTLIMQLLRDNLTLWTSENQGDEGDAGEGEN", "log2 fold change": -0.03},
      {"target": "ZFPL1 (UniProt O95159)", "log2 fold change": -0.032},
      {"target": "YY1 (UniProt P25490)", "log2 fold change": 0.084},
      {"target": "ZNF217 (UniProt O75362)", "sequence (O75362 whole entry, looked up)": "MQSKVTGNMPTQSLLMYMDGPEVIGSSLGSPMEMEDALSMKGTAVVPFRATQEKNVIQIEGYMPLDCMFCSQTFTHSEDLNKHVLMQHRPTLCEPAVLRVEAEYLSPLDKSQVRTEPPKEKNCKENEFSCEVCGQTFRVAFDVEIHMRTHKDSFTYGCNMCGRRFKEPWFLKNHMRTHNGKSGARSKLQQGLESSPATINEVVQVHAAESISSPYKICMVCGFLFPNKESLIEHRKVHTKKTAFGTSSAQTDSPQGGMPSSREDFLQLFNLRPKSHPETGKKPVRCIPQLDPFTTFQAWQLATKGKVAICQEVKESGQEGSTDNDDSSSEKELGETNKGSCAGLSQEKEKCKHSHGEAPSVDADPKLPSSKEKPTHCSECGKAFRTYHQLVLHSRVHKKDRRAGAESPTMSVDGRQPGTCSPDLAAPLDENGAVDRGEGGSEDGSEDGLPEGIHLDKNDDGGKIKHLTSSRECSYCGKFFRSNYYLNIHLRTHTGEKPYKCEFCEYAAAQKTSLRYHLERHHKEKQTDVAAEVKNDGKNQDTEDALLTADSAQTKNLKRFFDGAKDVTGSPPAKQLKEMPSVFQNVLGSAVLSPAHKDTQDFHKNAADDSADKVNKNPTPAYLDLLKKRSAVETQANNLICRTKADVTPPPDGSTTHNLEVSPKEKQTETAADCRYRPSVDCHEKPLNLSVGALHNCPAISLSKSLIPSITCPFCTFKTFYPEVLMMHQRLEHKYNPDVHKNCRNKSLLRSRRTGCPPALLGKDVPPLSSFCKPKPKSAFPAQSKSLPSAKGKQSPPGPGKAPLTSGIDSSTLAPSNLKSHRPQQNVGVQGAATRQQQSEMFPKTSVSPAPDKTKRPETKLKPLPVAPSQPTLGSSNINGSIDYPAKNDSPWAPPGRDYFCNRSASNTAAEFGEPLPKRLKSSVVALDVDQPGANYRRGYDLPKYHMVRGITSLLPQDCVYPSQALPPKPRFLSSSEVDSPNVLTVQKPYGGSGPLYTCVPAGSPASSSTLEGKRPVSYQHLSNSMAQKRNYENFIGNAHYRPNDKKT", "log2 fold change": "0.306 (active)"},
      {"target": "ZNF511 isoform 1 (UniProt Q8NB15)", "sequence (Q8NB15 whole entry, looked up)": "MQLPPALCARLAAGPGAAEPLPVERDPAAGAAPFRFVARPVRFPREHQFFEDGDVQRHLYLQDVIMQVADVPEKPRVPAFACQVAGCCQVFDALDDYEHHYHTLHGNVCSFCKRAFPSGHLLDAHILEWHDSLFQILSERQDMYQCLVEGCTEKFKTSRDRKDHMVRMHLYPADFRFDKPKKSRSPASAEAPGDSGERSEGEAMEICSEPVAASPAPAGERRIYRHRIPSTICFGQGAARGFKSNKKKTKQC", "log2 fold change": 0.102},
      {"target": "ZNF277 (UniProt Q9NRM2)", "log2 fold change": 0},
      {"target": "ZCCHC9 (UniProt Q8N567)", "log2 fold change": 0.023},
      {"target": "YLPM1 (UniProt P49750)", "log2 fold change": -0.052},
      {"target": "ZC3H8 (UniProt Q8N5P1)", "log2 fold change": 0},
      {"target": "ZBTB21 (UniProt Q9ULJ3)", "sequence (Q9ULJ3 whole entry, looked up)": "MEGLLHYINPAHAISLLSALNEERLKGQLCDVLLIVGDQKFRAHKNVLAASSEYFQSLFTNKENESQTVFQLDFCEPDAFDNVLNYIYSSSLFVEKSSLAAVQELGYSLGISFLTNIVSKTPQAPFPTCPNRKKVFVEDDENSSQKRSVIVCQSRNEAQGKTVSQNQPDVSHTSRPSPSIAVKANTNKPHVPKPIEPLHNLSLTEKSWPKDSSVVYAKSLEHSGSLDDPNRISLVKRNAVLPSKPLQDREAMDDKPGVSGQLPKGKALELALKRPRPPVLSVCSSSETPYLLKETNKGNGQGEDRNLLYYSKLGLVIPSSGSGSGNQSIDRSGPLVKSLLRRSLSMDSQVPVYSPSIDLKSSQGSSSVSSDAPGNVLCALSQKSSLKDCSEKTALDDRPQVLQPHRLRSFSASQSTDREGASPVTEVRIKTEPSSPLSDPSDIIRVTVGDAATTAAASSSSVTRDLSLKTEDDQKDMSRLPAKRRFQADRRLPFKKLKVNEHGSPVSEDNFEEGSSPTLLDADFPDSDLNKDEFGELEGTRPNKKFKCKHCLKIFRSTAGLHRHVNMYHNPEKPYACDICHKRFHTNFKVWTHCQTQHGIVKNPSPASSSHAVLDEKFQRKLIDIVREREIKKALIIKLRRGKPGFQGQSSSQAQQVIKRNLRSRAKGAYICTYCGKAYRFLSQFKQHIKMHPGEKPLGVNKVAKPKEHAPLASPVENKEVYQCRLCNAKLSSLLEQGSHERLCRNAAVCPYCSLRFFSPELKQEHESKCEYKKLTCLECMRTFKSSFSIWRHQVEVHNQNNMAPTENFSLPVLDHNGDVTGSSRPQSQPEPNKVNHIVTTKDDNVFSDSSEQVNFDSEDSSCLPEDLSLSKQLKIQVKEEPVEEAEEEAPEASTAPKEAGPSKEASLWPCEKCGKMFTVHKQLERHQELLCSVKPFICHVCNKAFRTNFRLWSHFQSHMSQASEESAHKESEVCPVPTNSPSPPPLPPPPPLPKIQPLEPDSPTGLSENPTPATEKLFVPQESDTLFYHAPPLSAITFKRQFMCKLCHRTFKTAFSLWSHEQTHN", "log2 fold change": 0.006},
      {"target": "ZMAT2 (UniProt Q96NC0)", "log2 fold change": -0.016},
      {"target": "YBX1 (UniProt P67809)", "log2 fold change": 0.052},
      {"target": "ZDHHC7 isoform 2 (UniProt Q9NXF8)", "sequence (Q9NXF8 whole entry, looked up)": "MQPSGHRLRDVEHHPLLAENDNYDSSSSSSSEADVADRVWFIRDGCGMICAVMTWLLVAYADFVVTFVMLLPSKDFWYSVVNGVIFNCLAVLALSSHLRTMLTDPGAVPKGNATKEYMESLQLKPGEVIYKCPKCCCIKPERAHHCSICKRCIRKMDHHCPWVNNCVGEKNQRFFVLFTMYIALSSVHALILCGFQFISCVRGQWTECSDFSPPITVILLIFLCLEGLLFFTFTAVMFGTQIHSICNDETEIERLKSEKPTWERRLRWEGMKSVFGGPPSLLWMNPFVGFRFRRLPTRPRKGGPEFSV", "log2 fold change": 0.081}
    ]}
  ]
}
